Among the data in PubChem BioAssay (NCI) are growth values, retold here.

Compounds without any hit were thinned out: in the full panel of roughly 83,000, 20% have a hit.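 A percent growth of 40 corresponds to 60% growth inhibition; 0 means no net growth; -100 means all cells died. Active threshold: below 10.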 A number with no mark means an inactive call. Calls of active or inactive are those of the source.

What all share (assay): NCI-60 one-dose screen, 48 h (100 = growth as untreated, 0 = no growth, -100 = all killed)
Common to all, as to settings: 10 µM

The subject of experiment [1] is K-562 leukemia.
In experiment [2] the test system is MDA-MB-231 breast.
Experiment [3] relates to RXF 393 renal.
Experiment [4] concerns SF-268 CNS.
The test system of experiment [5] is SF-295 CNS.
For experiment [6], the system named is SF-539 CNS.
For experiment [7], the system named is UACC-257 melanoma.
Experiment [8] has as its system M14 melanoma.
In experiment [9] the test system is HCT-15 colon.
Experiment [10] has as its system HT29 colon.
The subject of experiment [11] is SNB-75 CNS.
The subject of experiment [12] is SNB-19 CNS.
For experiment [13], the system named is U251 CNS.
The test system of experiment [14] is PC-3 prostate.
Experiment [15] relates to SK-MEL-5 melanoma.
Experiment [16] concerns UACC-62 melanoma.
The subject of experiment [17] is LOX IMVI melanoma.
The test system of experiment [18] is SK-MEL-28 melanoma.
Experiment [19] relates to SK-MEL-2 melanoma.

Regarding `COc1ccc(-c2nc3sc(-c4ccccc4)c(-c4ccccc4)n3c2/C=C/C(=O)c2ccccn2)cc1`, the growth in experiment [1] was 66%; in experiment [2] it was 75.9%; in experiment [3] it was 84%; in [4], 88%; in experiment [5], 99.5%; in experiment [6] it was 83.7%. In addition, the growth is 87.2% in [7]; 89% in experiment [8]; 60.6% in experiment [9]; 34.7% in experiment [10]; 29.1% in [11]; 97.1% in experiment [12]. Besides, the growth in experiment [13] is 85.4%; in experiment [14], 3.71% (active); in experiment [15] it was 70.9%; in [16] it was 104%; in experiment [17], 90.5%; in experiment [18] it was 104%. In [19], the growth was 67.3%.

On to `COc1ccc(-c2nc3sc(-c4ccc(OC)cc4)c(-c4ccc(OC)cc4)n3c2/C=C/c2ccc(C(C)C)cc2)cc1`, for which the growth is 105% in experiment [1]; 90.9% in [2]; 92.4% in experiment [3]; 106% in experiment [4]; 96.6% in experiment [5]; 94.3% in experiment [6]. Also, the growth in [7] is 95.6%; in [8], 98.4%; in experiment [9], 92.5%; in experiment [10], 92.5%; in experiment [11], 55.9%; in experiment [12], 103%. The growth in experiment [13] is 102%; in [14], 79.4%; in experiment [15], 99.9%; in experiment [16], 86.9%; in [17], 98.6%; in [18], 100%. The growth in experiment [19] is 84.3%.

As for `COc1ccc2c(c1)N(CCO)C1=C(C(=O)OC1)C2c1cc(OC)c(OC)c(OC)c1` (stereo unspecified), the growth in experiment [1] was 15%; in experiment [2] it was -24.4% (active); in experiment [3] it was 55.5%; in experiment [4], 23.9%; in experiment [5] it was -20.6% (active); in experiment [6] it was -6.38% (active). The growth is 47.4% in experiment [7]; 11.2% in experiment [8]; 5.29% (active) in experiment [9]; -4.82% (active) in [10]; 38.3% in experiment [11]; 19.1% in experiment [12]. For the same compound, the growth in [13] was 9.9% (active); in experiment [14], 21.9%; in experiment [15], -24.7% (active); in [16], 8.69% (active); in experiment [17] it was 25.1%; in [18] it was 65.6%.

`CC(=O)c1cc(Br)ccc1O`: the growth is 103% in experiment [1]; 108% in experiment [2]; 109% in experiment [3]; 112% in experiment [4]; 95.3% in experiment [5]; 97.1% in experiment [6]. Besides, the growth in experiment [7] was 113%; in experiment [8] it was 104%; in experiment [9] it was 101%; in experiment [10], 116%; in experiment [11] it was 106%; in experiment [12], 109%. Besides, the growth in [13] was 108%; in experiment [14] it was 93.5%; in experiment [15], 104%; in [16], 104%; in [17] it was 103%; in experiment [18], 105%. In addition, in [19], the growth is 106%.

As to `CC(C)(C)NC/C(=C\c1ccccc1)C(=O)c1ccccc1`, the growth is 6.24% (active) in experiment [1]; -23% (active) in [2]; -66.4% (active) in experiment [3]; 7.36% (active) in [4]; 85.9% in experiment [5]; -46.2% (active) in experiment [6]. Besides, the growth in experiment [7] is -8.37% (active); in experiment [8], -30.6% (active); in experiment [9] it was -52.1% (active); in experiment [10], -46.1% (active); in experiment [11], 26.9%; in [12], 66.1%. Also, the growth in experiment [13] was -18.1% (active); in [14] it was 0.348% (active); in experiment [15], -66.9% (active); in experiment [16] it was -79.3% (active); in [17], -77% (active); in [18], -29.2% (active). In addition, the growth in experiment [19] is -64.3% (active).

With `CN(C)CCOc1nc2ccccc2c2c1-c1ccc(Cl)cc1C2=O`, the growth in experiment [1] is -29.9% (active); in experiment [2], 14.8%; in [3], -35.6% (active); in experiment [4], -25.3% (active); in [5] it was -27.9% (active); in experiment [6] it was -1.7% (active). The growth in experiment [7] was -68% (active); in [8], -83.4% (active); in experiment [9], 5.59% (active); in experiment [10], -33.8% (active); in [11], -63.8% (active); in [12] it was 14.9%. In addition, the growth was 0.224% (active) in [13]; 2.76% (active) in [14]; -91.6% (active) in experiment [15]; -39.5% (active) in experiment [16]; -37.1% (active) in [17]; -49.9% (active) in experiment [18]. For the same compound, the growth in experiment [19] was -9.67% (active).

As to `CC(C)=CCc1ccc(O)c(=O)cc1C(C)C`, the growth in experiment [1] is 11.1%; in experiment [2], 52.4%; in experiment [3], 12.7%; in experiment [4], 13.7%; in experiment [5], 8.22% (active); in experiment [6] it was 20%. Further, the growth in experiment [7] is 13.6%; in [8], -16.8% (active); in [9], 38.1%; in experiment [10] it was 28.5%; in [11], 12.7%; in experiment [12], 41%. The growth in [13] was 15.5%; in [14] it was 43.7%; in experiment [15] it was -17.2% (active); in [16] it was 14.3%; in experiment [17], 22%; in [18], 34.5%. In addition, in experiment [19], the growth was 17.2%.

Turning to `COc1cc(-c2cc(C(=O)N3CCN(C(=O)c4ccccc4NCc4cccs4)CC3)nc3cc(-c4ccccc4)nn23)cc(OC)c1OC`, the growth is 31.4% in experiment [1]; 90.1% in experiment [2]; 62.3% in [3]; 90.8% in experiment [4]; 105% in [5]; 98.5% in [6]. Also, the growth in experiment [7] was 76.4%; in [8] it was 70.9%; in experiment [9], 55.4%; in [10], 28%; in experiment [11], 71%; in experiment [12], 85.1%. For the same compound, the growth was 72.1% in experiment [13]; 34% in experiment [14]; 37.9% in [15]; 60% in experiment [16]; 70% in experiment [17]; 81.5% in [18]. The growth in experiment [19] was 68.4%.
